An excerpt weighted towards active compounds, which were near 7.9% of everything screened.
MCF10A rereplic – inducers of DNA re-replication in MCF 10A breast cells | AID 624296 | MCF 10A DNA re-replication, Hoechst nuclear intensity, 48 h | Potency, µM (series often up to 46.1 µM), for inactives: top-dose activity, positive = re-replication, most hits filed as activators | 350,000 compounds, 2.9% hits; note: % of control where 0% means no effect; nearly all actives have a fitted effect of over 50% in size
HT1080-NT tox – kills 2HG-producing HT-1080-NT fibrosarcoma cells; HT-1080-NT fibrosarcoma viability, CellTiter-Glo ATP luminescence, 48 h; 360,000 compounds, 1.6% hits; Potency, µM (doses to about 46.1 µM), for inactives: top-dose activity, negative = less viability, actives largely listed as cytotoxic;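 note: NT is the 2HG producing partner of a matched IDH1 knockdown line; 0% = DMSO-treated cells and -100% = media-only wells without cells; nearly all actives have a fitted effect of over 55% in size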
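HT-1080-NT fibrosarcoma cells (2HG-overproducing), 750 cells/well in RPMI with 5% FBS, dosed after 2 h and incubated 48 h at 37C. CellTiter-Glo luminescence normalized to DMSO and no-cell wells; concentration-response curves fitted and classed.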
SW480 rereplic – induces DNA re-replication in SW480 colon adenocarcinoma cells | SW480 DNA re-replication, Hoechst DNA content imaging, 48 h | Potency, µM (highest dose often 46.1 µM), for the others: top-dose re-replication activation, usual class: activators | 340,000 compounds, 1.8% hits | AID 624297; note: % of control where 0% means no effect; nearly all actives have a fitted effect of over 55% in size
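Quantitative HTS format with DMSO vehicle controls; 48 hr drug incubation at 37 C, then 40 min Hoechst staining and scanning imager measurement at 405 nm excitation.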
KB-3-1 tox – kills parental KB-3-1 adenocarcinoma cells. KB-3-1 viability, CellTiter-Glo ATP luminescence, 72 h. Potency, µM (top dose mostly 46.1 µM), most hits filed as cytotoxic. 400,000 compounds, 1.4% hits; note: % is set by controls: 0 for no effect and ±100 for the full control effect; nearly all actives have a fitted effect of over 60% in size
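Viability of parental KB-3-1 cells, measured by CellTiter-Glo luminescence, followed a 72 h incubation at 37 °C with pinned compounds in phenol-red-free DMEM containing 10% FBS.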
KB-V1 MDR tox – kills drug-selected multidrug resistant KB-V1 cells; 400,000 compounds, 3.4% hits; KB-V1 MDR cells viability, CellTiter-Glo, 72 h; AID 1347076; Potency, µM (highest dose often 46.1 µM), usual class: cytotoxic; note: % is set by controls: 0 for no effect and ±100 for the full control effect; nearly all actives have a fitted effect of over 60% in size
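Following 72 h at 37 degrees C with compound, KB-V1 cell viability was read by CellTiter-Glo luminescence, medium being phenol-red-free DMEM plus 10% FBS; concentration-response parameters came from normalized, curve-fitted qHTS data.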
HT1080 IDH1KD tx – kills HT-1080 cells with IDH1 knockdown. Potency, µM (highest dose often 46.1 µM), without a hit: at the top dose activity, negative = toxicity, most hits filed as cytotoxic. HT-1080 IDH1 knockdown viability, ATP luminescence, 48 h. AID 686971. 360,000 compounds, 2% hits;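 note: 0% = DMSO wells and -100% = cell-free medium wells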
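Cytotoxicity counter-line: IDH1KD HT-1080, 48 h, CellTiter-Glo. Curves classed by r2, magnitude and activity.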
The depositor's hits bear a star; i = inactive; ? = inconclusive; . = no result shown; [ ] = dose if it differs, or a comment. Calls come from the whole dose curve; as a rule, active = well fitted curve in the direction sought with a large enough effect; inconclusive = small, poorly fitted or top-dose-only effect, or another doubt; inactive = no such curve, though single readings can be large; an effect the other way counts as inactive or inconclusive. Potency is the fitted concentration of half-maximal effect.

SMILES	MCF10A rereplic	HT1080-NT tox	SW480 rereplic	KB-3-1 tox	KB-V1 MDR tox	HT1080 IDH1KD tx
O=C(Cc1ccc(F)cc1)NCCc1csc2nc(-c3ccccc3F)nn12	.	.	.	i	i	.
C=CCn1c(=N)c(C(=O)NCCCOC)cc2c(=O)n3cc(C)ccc3nc21	8.2µM*	1%	?	i	?	19%
CN1CC(c2ccc(Cl)c(Cl)c2)[C@@]2(COc3ccccc3C2=O)[C@@]12C(=O)Nc1ccccc12 (stereo partly specified)	16µM*	-10%	?	?	9.2µM*	7%
COc1ccc2[nH]c(C(=O)N/N=C/c3ccc(O)cc3O)cc2c1	?	?	1%	i	i	2.3µM*
Cc1ccc(C)c2sc(N3CCN(C(=O)c4ccc([N+](=O)[O-])o4)CC3)nc12	9.2µM*	?	?	?	?	?
Cc1cc(C)nc(NS(=O)(=O)c2ccc(NC(=O)COc3ccccc3F)cc2)n1	0%	2%	-4%	i	i	5%
Cc1cc(C)c2nc(N3CCCC(C(=O)NC4CCCC4)C3)sc2c1 (stereo unspecified)	13%	7%	-8%	i	i	-3%
CCCCNC(=O)C[C@@H]1C[C@@]2(C(=O)OC)CC(C)(C)CC=C2N(CCc2ccc(OC)c(OC)c2)C1=O	.	1%	.	i	?	4%
COc1cc2c(cc1NC(=O)CN(C)Cc1ccc(OC)c(OC)c1)oc1ccccc12	9.2µM*	?	18µM*	?	?	?
CCOC(=O)Cc1csc(NC(=O)CSc2nnc(-n3nc(C)cc3C)c3ccccc23)n1	19%	-14%	-1%	i	21µM*	-3%
CC(C)(C)NC(=O)C(c1ccc(-c2ccccc2)cc1)N(C[C@H]1CC[C@@H]([C@@H]2CC[C@H](CO)O2)O1)C(=O)c1ccc(-c2ccccc2)cc1 (stereo partly specified)	-17%	-21%	-16%[9.22 µM]	?	?	?
CC(C)CC[n+]1ccn(-c2nc3ccccc3nc2[N-]S(=O)(=O)c2ccc(Cl)cc2)c1	23µM*	-4%	?	i	i	1%
CC(=O)OC[C@H]1O[C@@H](O/N=C/[C@@H](C)[C@H](OCc2ccccc2)C(C)C)[C@H](OC(C)=O)[C@@H](OC(C)=O)[C@@H]1OC(C)=O	1%	.	8%	.	.	.
CC1CCCN(CCCNC(=O)c2ccc(NC(=O)C3=CSCCO3)cc2)C1 (stereo unspecified)	-5%	1%	-3%	i	i	1%
O=[N+]([O-])c1ccccc1OCCN1CCOCC1	-1%	15%	-2%	i	i	11%
CC(C)(C)c1nnc(NC(=O)CCS(=O)(=O)c2ccccc2)s1	?	-17%	?	i	i	?
COCCNc1nc(Nc2ccc(C)cc2C)c2sccc2n1	.	?	.	5.2µM*	5.2µM*	?
C=CCn1c(SCC(=O)N(C)c2c(N)n(Cc3ccccc3)c(=O)[nH]c2=O)nnc1-c1ccccc1OC	-1%	0%	?	.	.	2%
O=C(Nc1nnc([C@H]2C[C@H](O)[C@@H](CO)O2)s1)c1ccc(Oc2ccccc2)cc1	.	-1%	.	i	i	1%
CC(=O)c1ccc(NC(=O)c2ccc(-c3ccc(Cl)cc3)o2)cc1	.	.	.	?	i	.
COc1ccc2[nH]c3c(C)c4ccncc4c(C)c3c2c1	-45%	23µM*	-7%	18µM*	8.2µM*	18µM*
CC(O)(c1cccnc1)c1nc(-c2ccc3ccccc3c2)cs1 (stereo unspecified)	.	?	.	?	6.5µM*	?
CC(C)N=C(NS(=O)(=O)c1ccccc1)C(Cl)(Cl)Cl	5.8µM*	7.3µM*	5.8µM*	5.8µM*	23µM*	7.3µM*
O=S1(=O)CCO[C@H]2CCCC[C@@H]2N1Cc1ccccc1	.	.	.	i	i	.
CCc1cc2c(N=Nc3c(O)[nH]c4ccccc34)ncnc2s1	?	-16%	-9%	?	6.5µM*	-1%
COc1ccccc1[C@H]1C(c2cccc(Cl)c2)=NN(c2ccccc2)[C@@H]1CO	?	?	?	i	i	?

Source: PubChem (National Center for Advancing Translational Sciences (NCATS))
